This is part of a sample that, as a whole, favours compounds with a hit. Of some 83,000 tested, about 20% had one in any assay.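 Percent growth is the endpoint: 0 to 100 indicates growth inhibition (40 means 60% inhibition), 0 means no net growth, and negative values indicate cell death.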 Unmarked numbers belong to inactive results. Activity calls are given as the source filed them. How the source made its calls: active means growth percent below 10; inactive means the rest.

Some test systems named below: T-47D breast; BT-549 breast; MDA-MB-435 melanoma; SW-620 colon; MCF7 breast; HCT-116 colon; HCC-2998 colon; KM12 colon; MDA-MB-468 breast.
What all share (test): NCI-60 one-dose screen, 48 h (100 = growth as untreated, 0 = no growth, -100 = all killed)

On to `C[C@H]1[C@@H](CC(=O)N[C@@H](Cc2coc3ccccc23)B(O)O)O[C@@H]2OC3(C)CC[C@H]4[C@H](C)CC[C@@H]1[C@@]24O3`, for which the growth in the test on T-47D breast (10 µM unless noted) was 27.1%; in the test on BT-549 breast (10 µM unless noted), -72.8% (active); in the test with MDA-MB-435 melanoma (10 µM unless noted) it was -75.8% (active); in the test on SW-620 colon (10 µM unless noted), 3.32% (active); in the test on MCF7 breast (10 µM unless noted), 24.4%; in the test on HCT-116 colon (10 µM unless noted), -56.6% (active). Also, the growth in the test on HCC-2998 colon (10 µM unless noted) was -83.1% (active); in the test with KM12 colon (10 µM unless noted) it was 0.198% (active).
For the compound `OCCn1cc(-c2nc3ccc4[nH]ncc4c3c3c2CCCC3)cn1`, the growth with T-47D breast (10 µM unless noted) is 43.5%; with BT-549 breast (10 µM unless noted) it was 30.5%; in the test with MDA-MB-435 melanoma (10 µM unless noted), 12.4%; in the test on SW-620 colon (10 µM unless noted), 21.6%; with MCF7 breast (10 µM unless noted), 39.3%; with HCT-116 colon (10 µM unless noted) it was 24%. The growth in the test with HCC-2998 colon (10 µM unless noted) is 54%; in the test on KM12 colon (10 µM unless noted), 18.8%.
As for `O=C1/C(=C/C=C/c2ccco2)SC(=S)N1CC(=S)C1C=CS(=O)(=O)C1` (centres undefined), the growth was 80.2% in the test with T-47D breast (10 µM unless noted); 88.1% with BT-549 breast (10 µM unless noted); 96.7% with MDA-MB-435 melanoma (10 µM unless noted); 76.9% in the test with SW-620 colon (10 µM unless noted); 27.9% in the test on MCF7 breast (10 µM unless noted); 83.4% in the test with HCT-116 colon (10 µM unless noted). Also, the growth is 103% in the test on HCC-2998 colon (10 µM unless noted) and 89.4% in the test with KM12 colon (10 µM unless noted).
In the case of `C=CC[n+]1cccc2c3ccccc3ccc21`, the growth is 27% in the test on T-47D breast (10 µM unless noted); 9.92% (active) in the test on BT-549 breast (10 µM unless noted); 61.3% in the test on MDA-MB-435 melanoma (10 µM unless noted); 45.1% in the test on SW-620 colon (10 µM unless noted); 25.2% in the test on MCF7 breast (10 µM unless noted); 48.6% in the test with HCT-116 colon (10 µM unless noted). The figures for the growth in the test with HCC-2998 colon (10 µM unless noted), with KM12 colon (10 µM unless noted) and in the test on MDA-MB-468 breast (10 µM unless noted) were 55.7%, 20.2% and -9.82% (active), respectively.
As for `COc1cc(CNC(=O)C[C@H](C)CCC=C(C)C)ccc1OCc1cn(-c2ccccc2F)nn1`, the growth is 60.6% with T-47D breast (10 µM unless noted); 71% in the test on BT-549 breast (10 µM unless noted); 100% with MDA-MB-435 melanoma (10 µM unless noted); 92.7% in the test with SW-620 colon (10 µM unless noted); 66.9% in the test on MCF7 breast (10 µM unless noted); 60.2% in the test with HCT-116 colon (10 µM unless noted). Also, the growth is 101% in the test on HCC-2998 colon (10 µM unless noted) and 99.3% in the test with KM12 colon (10 µM unless noted).
With `O=Cc1cncc(-c2ccc3ncnc(N4CCc5cc(F)c(Cl)cc54)c3c2)c1`, the growth in the test with T-47D breast (10 µM unless noted) is 23.7%; with BT-549 breast (10 µM unless noted), -7.41% (active); in the test with MDA-MB-435 melanoma (10 µM unless noted) it was 46.2%; in the test with SW-620 colon (10 µM unless noted), 23.4%; in the test with MCF7 breast (10 µM unless noted), 1.77% (active); in the test on HCT-116 colon (10 µM unless noted), 33.7%. Further, the values for the growth in the test on HCC-2998 colon (10 µM unless noted) and in the test on KM12 colon (10 µM unless noted) were 64% and 81.8%, respectively.
In the case of `Nc1nn2c(-c3cc4cc(Br)ccc4oc3=O)ccnc2c1N=Nc1ccc(S(N)(=O)=O)cc1`, the growth in the test on T-47D breast (10 µM unless noted) was 77%; in the test with BT-549 breast (10 µM unless noted) it was 128%; with MDA-MB-435 melanoma (10 µM unless noted) it was 78.5%; with SW-620 colon (10 µM unless noted) it was 58.6%; with MCF7 breast (10 µM unless noted), 71.4%; in the test on HCT-116 colon (10 µM unless noted), 56%. In addition, the growth with HCC-2998 colon (10 µM unless noted) is 54.8%; in the test on KM12 colon (10 µM unless noted) it was 48.3%.
For the compound `Cc1nc2sccn2c1-c1nnc(SCC(C)C)o1`, the growth in the test on T-47D breast (10 µM unless noted) is 59.4%; in the test on BT-549 breast (10 µM unless noted), 88.7%; in the test on MDA-MB-435 melanoma (10 µM unless noted), 102%; in the test on SW-620 colon (10 µM unless noted), 97.6%; in the test with MCF7 breast (10 µM unless noted), 37.5%; with HCT-116 colon (10 µM unless noted), 82.8%. The growth with HCC-2998 colon (10 µM unless noted) was 113%; in the test with KM12 colon (10 µM unless noted) it was 98.1%.
As to `CC/C(=C(/c1ccc(O)cc1)c1ccc(OCCN(C)C(=O)COCCOCCNC(=O)c2ccc3c(c2)CN([C@@H]2CCC(=O)NC2=O)C3=O)cc1)c1ccccc1`, the growth in the test with T-47D breast (1 µM) is 28.6%; with T-47D breast (10 µM), 33.4%; with BT-549 breast (1 µM), 5.04% (active); with BT-549 breast (10 µM), 43.1%; in the test on MDA-MB-435 melanoma (1 µM), 101%; in the test with MDA-MB-435 melanoma (10 µM) it was 97%. Moreover, the growth is 81.5% with SW-620 colon (1 µM); 60.6% in the test on SW-620 colon (10 µM); 26.3% with MCF7 breast (1 µM); 18.9% with MCF7 breast (10 µM); 97.9% with HCT-116 colon (1 µM); 102% with HCT-116 colon (10 µM). The growth in the test on HCC-2998 colon (1 µM) is 97.6%; in the test with HCC-2998 colon (10 µM), 82.8%; with KM12 colon (1 µM), 98.9%; with KM12 colon (10 µM), 95.5%; with MDA-MB-468 breast (1 µM), 5.9% (active); in the test on MDA-MB-468 breast (10 µM) it was -23.9% (active).
As for `CCOc1ccccc1[C@H]1C(C(=O)c2ccc(Cl)cc2)C2(N[C@@H]1c1ccccc1)C(=O)Nc1ccc(Cl)cc12` (some centres undefined), the growth in the test with T-47D breast (10 µM unless noted) is 19.9%; in the test on BT-549 breast (10 µM unless noted), 9.4% (active); in the test with MDA-MB-435 melanoma (10 µM unless noted), 24.1%; in the test on SW-620 colon (10 µM unless noted), 38.1%; with MCF7 breast (10 µM unless noted) it was 5.27% (active); in the test on HCT-116 colon (10 µM unless noted), 11.1%. For the same compound, the growth with HCC-2998 colon (10 µM unless noted) was 20.4%; with KM12 colon (10 µM unless noted) it was 24.2%.
Regarding `O=C(CSc1nc2ccccc2c(=O)[nH]1)Nc1ccccc1C(=O)O`, the growth was 93.9% in the test on T-47D breast (10 µM unless noted); 103% in the test on BT-549 breast (10 µM unless noted); 104% in the test with MDA-MB-435 melanoma (10 µM unless noted); 130% in the test on SW-620 colon (10 µM unless noted); 84.5% with MCF7 breast (10 µM unless noted); 107% in the test on HCT-116 colon (10 µM unless noted). Also, the growth was 125% with HCC-2998 colon (10 µM unless noted), 100% in the test with KM12 colon (10 µM unless noted) and 92.5% in the test with MDA-MB-468 breast (10 µM unless noted).
For the compound `Nc1nc2cc(-c3ccc4ncnc(NCc5ccccc5)c4c3)ccc2o1`, the growth was -53.6% (active) with T-47D breast (10 µM unless noted); -10.8% (active) in the test with BT-549 breast (10 µM unless noted); 16.7% with MDA-MB-435 melanoma (10 µM unless noted); 24.1% in the test on SW-620 colon (10 µM unless noted); -25.6% (active) in the test on MCF7 breast (10 µM unless noted); -20% (active) in the test on HCT-116 colon (10 µM unless noted). Further, the growth was 40.3% in the test on HCC-2998 colon (10 µM unless noted) and 25.4% in the test with KM12 colon (10 µM unless noted).
Take `Nc1cc2ccccc2c(=O)n1NC(=O)c1ccccc1`: the growth in the test with T-47D breast (10 µM unless noted) was 77.7%; in the test with BT-549 breast (10 µM unless noted) it was 120%; in the test on MDA-MB-435 melanoma (10 µM unless noted), 99.8%; in the test with SW-620 colon (10 µM unless noted), 94.8%; in the test on MCF7 breast (10 µM unless noted) it was 53.8%; in the test with HCT-116 colon (10 µM unless noted), 96.5%. Moreover, the growth in the test on HCC-2998 colon (10 µM unless noted) was 120%; with KM12 colon (10 µM unless noted), 97.7%.
For the compound `O=[N+]([O-])c1cccc(-c2nnc3c(/C=C/c4ccc(F)cc4)nc4ccccc4n23)c1`, the growth with T-47D breast (10 µM unless noted) was 74.3%; in the test on BT-549 breast (10 µM unless noted) it was 87.5%; with MDA-MB-435 melanoma (10 µM unless noted) it was 102%; in the test on SW-620 colon (10 µM unless noted), 96.1%; with MCF7 breast (10 µM unless noted), 28.4%; in the test with HCT-116 colon (10 µM unless noted), 81.1%. Moreover, the values for the growth in the test on HCC-2998 colon (10 µM unless noted) and in the test with KM12 colon (10 µM unless noted) were 105% and 97.6%, respectively.

These data come from PubChem BioAssay (NCI).
